Data from PubChem BioAssay AID1645838 (ICCB-Longwood Screening Facility, Harvard Medical School, 2021).
Where “and” joins values, the source holds several entries; their conditions need not be identical. Identical values can stand only once. Screen size: about 2,000 compounds; about 100 (5%) were called active. Rule as the data show it: active = z-score above about 2; inactive = the rest. Many of the other results were omitted from the sample, so actives are more common in it than they were.

Test: modulators of mitochondrial supercomplex assembly, cell-based, luminescence, Hoechst nuclei count (AID 1645838);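 also: control cybrid cells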;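 as to z-score: higher means more mitochondrial supercomplex formation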
Conditions: Cells, luminescence/Hoechst cell count ratio, supercomplex reporter; for z-score: stronger effect = higher value; for cell count: measured here: cell number, Hoechst nuclei count
[1] = library stock concentration (final well concentration not given) 80 uM
[2] = library stock concentration (final well concentration not given) 400 uM
[3] = library stock concentration (final well concentration not given) 2 mM
[4] = library stock concentration (final well concentration not given) 10 mM
[5] = library stock concentration (final well concentration not given) 46 uM
[6] = library stock concentration (final well concentration not given) 278 uM
[7] = library stock concentration (final well concentration not given) 1.67 mM

Question: What does the source list for `CC(C)(C)n1nc(-c2ccc(Cl)cc2)c2c(N)ncnc21`?
Answer: z-score [1]: -0.14 (inactive); z-score [2]: 0.32 (inactive); z-score [3]: 0.695 (inactive); z-score [4]: 1.68 (inactive); cell count [1]: 5420; cell count [2]: 5110; cell count [3]: 5300; cell count [4]: 4150

Question: Which results are given for `CC(C)(C)n1nc(Cc2cccc3ccccc23)c2c(N)ncnc21`?
Answer: z-score: -0.348 (inactive); cell count: 5760

Question: Which results are given for `COc1cc(Cc2cnc(N)nc2N)c2c(c1OC)OC(C1CC1)C=C2` (configuration not stated)?
Answer: z-score [1]: -0.274 (inactive); z-score [2]: -0.19 (inactive); z-score [3]: -0.518 (inactive); z-score [4]: -0.337 (inactive); cell count [1]: 5160; cell count [2]: 5070; cell count [3]: 5260; cell count [4]: 4960

Question: Which results are given for `CC(Sc1nc2ccccc2[nH]1)C(=O)N/N=C/c1cc(Br)ccc1O` (configuration not stated)?
Answer: z-score: -0.336 (inactive); cell count: 5170

Question: For `CC(Sc1nc2ccccc2[nH]1)C(=O)NN=Cc1cc(Br)ccc1O` (configuration not stated), which z-score [5] is on record?
Answer: -1.02 (inactive)

Question: And the z-score [6]?
Answer: -0.707 (inactive)

Question: What about the z-score [7] of the same molecule?
Answer: -0.734 (inactive)

Question: What about the z-score [4] of the same molecule?
Answer: 3.92 (active)

Question: What about the cell count [5] of the same molecule?
Answer: 7560

Question: And the cell count [6]?
Answer: 6830

Question: And the cell count [7]?
Answer: 7060

Question: What about the cell count [4] of the same molecule?
Answer: 3080

Question: With `CC/C=C\C/C=C\C/C=C\C/C=C\C/C=C\C/C=C\CCC(=O)NCCO` as the molecule, how does the z-score read?
Answer: -0.366 (inactive)

Question: And the cell count?
Answer: 5340

Question: Which z-score [1] does the source give for `COc1ccc(CCOC2CCCCC2N2CCC(O)C2)cc1OC` (configuration not stated) here?
Answer: 0.0501 (inactive)

Question: What about the z-score [2] of the same molecule?
Answer: 0.255 (inactive)

Question: And the z-score [3]?
Answer: -0.0276 (inactive)

Question: And the z-score [4]?
Answer: -0.648 (inactive)

Question: What about the cell count [1] of the same molecule?
Answer: 5440

Question: What about the cell count [2] of the same molecule?
Answer: 4950

Question: And the cell count [3]?
Answer: 5110

Question: What about the cell count [4] of the same molecule?
Answer: 5070

Question: Which results are given for `CN1CCN(c2ccc(Nc3cc(-c4cccc(-n5ccc6cc(C7CC7)cc(F)c6c5=O)c4CO)cn(C)c3=O)nc2)CC1`?
Answer: z-score [5]: -0.128 (inactive); z-score [6]: 0.295 (inactive); z-score [7]: 0.189 (inactive); z-score [4]: 2.34 (active); cell count [5]: 6870; cell count [6]: 6260; cell count [7]: 6670; cell count [4]: 4620

Question: For `Cc1ccc(-c2ccc3c(c2)C=C(C(=O)Nc2ccc(C[N+](C)(C)C4CCOCC4)cc2)CCC3)cc1`, which z-score [1] is on record?
Answer: 0.0335 (inactive)

Question: And the z-score [2]?
Answer: -0.0352 (inactive)

Question: And the z-score [3]?
Answer: 0.025 (inactive)

Question: And the z-score [4]?
Answer: 0.462 (inactive)

Question: What about the cell count [1] of the same molecule?
Answer: 6000

Question: And the cell count [2]?
Answer: 5610

Question: What about the cell count [3] of the same molecule?
Answer: 5740

Question: What about the cell count [4] of the same molecule?
Answer: 4810

Question: With `CCCCc1ccc(O)cc1O` as the molecule, how does the z-score [1] read?
Answer: -0.0561 (inactive)

Question: And the z-score [2]?
Answer: -0.187 (inactive)

Question: What about the z-score [3] of the same molecule?
Answer: -0.116 (inactive)

Question: What about the z-score [4] of the same molecule?
Answer: -0.378 (inactive)

Question: And the cell count [1]?
Answer: 5090

Question: And the cell count [2]?
Answer: 5680

Question: What about the cell count [3] of the same molecule?
Answer: 5060

Question: What about the cell count [4] of the same molecule?
Answer: 5370

Question: For `CCC1C(=O)N(C)c2cnc(Nc3ccc(C(=O)NC4CCC(N5CCN(CC6CC6)CC5)CC4)cc3OC)nc2N1C(C)C` (configuration not stated), which outcome (library stock 80 µM) is on record?
Answer: inactive; censored for cell count

Question: What about the outcome (library stock 400 µM) of the same molecule?
Answer: inactive; censored for cell count

Question: What about the outcome (library stock 2 mM) of the same molecule?
Answer: inactive; censored for cell count

Question: And the outcome (library stock 10 mM)?
Answer: inactive; censored for cell count

Question: Which z-score [1] does the source give for `CC(C)c1ccc(-c2cc(=O)c3ccccc3o2)cc1` here?
Answer: 0.0844 (inactive)

Question: What about the z-score [2] of the same molecule?
Answer: 1e-05 (inactive)

Question: What about the z-score [3] of the same molecule?
Answer: -0.0931 (inactive)

Question: And the z-score [4]?
Answer: -0.264 (inactive)

Question: What about the cell count [1] of the same molecule?
Answer: 5390

Question: And the cell count [2]?
Answer: 5660

Question: What about the cell count [3] of the same molecule?
Answer: 5670

Question: What about the cell count [4] of the same molecule?
Answer: 5910

Question: What does the source list for `CCc1nc(N)nc(N)c1-c1ccc(Cl)cc1`?
Answer: z-score [5]: -0.369 (inactive); z-score [6]: -0.308 (inactive); z-score [7]: -0.256 (inactive); z-score [4]: 2.87 (active); cell count [5]: 6220; cell count [6]: 5950; cell count [7]: 4990; cell count [4]: 2210

Question: What does the source list for `Cc1nc(C(=O)N2CCCC2Cc2nnc(-c3ccccc3)o2)c(-c2ccccc2F)s1` (configuration not stated)?
Answer: z-score [1]: -0.436 (inactive); z-score [2]: -0.462 (inactive); z-score [3]: -0.287 (inactive); z-score [4]: -0.37 (inactive); cell count [1]: 6270; cell count [2]: 5950; cell count [3]: 5640; cell count [4]: 5740

Question: What does the source list for `CCCCC[C@H](O)/C=C/[C@H]1C(=O)C[C@H](O)[C@@H]1C/C=C\CCCC(=O)OCC(O)CO` (some centres not stated)?
Answer: z-score: 0.539 (inactive); cell count: 4970

Question: Which z-score does the source give for `CCCCC[C@H](O)/C=C/[C@@H]1[C@@H](C/C=C/CCCC(=O)O)[C@@H](O)C[C@H]1O` here?
Answer: -0.886 (inactive) and -1.17 (inactive)

Question: What about the cell count of the same molecule?
Answer: 5940 and 5560

Question: For `CC(=O)Nc1ccc(NC(=S)NC(=O)c2ccc(C(C)(C)C)cc2)cc1`, which z-score is on record?
Answer: 1.3 (inactive)

Question: What about the cell count of the same molecule?
Answer: 5410

Question: With `CC(=O)Nc1ccc(C(=O)Nc2sc(Nc3ccccc3)nc2C(N)=O)cc1` as the molecule, how does the z-score [1] read?
Answer: 0.365 (inactive)

Question: And the z-score [2]?
Answer: 0.37 (inactive)

Question: And the z-score [3]?
Answer: 2.89 (active)

Question: What about the z-score [4] of the same molecule?
Answer: 5.1 (active)

Question: What about the cell count [1] of the same molecule?
Answer: 5180

Question: And the cell count [2]?
Answer: 5070

Question: And the cell count [3]?
Answer: 3500

Question: What about the cell count [4] of the same molecule?
Answer: 2950

Question: What does the source list for `COc1ccc(C(=O)Nc2sc(Nc3ccccc3)nc2C(N)=O)cc1`?
Answer: z-score [1]: 0.24 (inactive); z-score [2]: 0.382 (inactive); z-score [3]: -0.143 (inactive); z-score [4]: 1.05 (inactive); cell count [1]: 4690; cell count [2]: 4800; cell count [3]: 4780; cell count [4]: 4300

Question: Which z-score does the source give for `CCCCC[C@H](O)CC[C@@H]1[C@@H](CCCCCCC(=O)O)[C@@H](O)C[C@H]1O` here?
Answer: -0.187 (inactive)

Question: And the cell count?
Answer: 5660

Question: What does the source list for `COc1cc(Nc2ncc(F)c(Nc3ccc4c(n3)NC(=O)C(C)(C)O4)n2)cc(OC)c1OC`?
Answer: z-score [1]: -0.348 (inactive); z-score [2]: -0.268 (inactive); z-score [3]: 0.433 (inactive); z-score [4]: 2.15 (active); cell count [1]: 4400; cell count [2]: 3910; cell count [3]: 3800; cell count [4]: 1990
